Assay in all cases: DAPPL (digital affinity profiling via proximity ligation, sequencing); 10 mM Tris-HCl pH 7.5, 50 mM NaCl, 1 mM DTT, 4% glycerol, room temperature, 30 min; GST-TFs on glutathione beads, 16-mer random dsDNA library, 0.1% formaldehyde crosslink after washing; high values mean tight binding
One assay addresses T1, FLI1 (Homo sapiens, UniProt Q01543 1-452).
T1 sequence: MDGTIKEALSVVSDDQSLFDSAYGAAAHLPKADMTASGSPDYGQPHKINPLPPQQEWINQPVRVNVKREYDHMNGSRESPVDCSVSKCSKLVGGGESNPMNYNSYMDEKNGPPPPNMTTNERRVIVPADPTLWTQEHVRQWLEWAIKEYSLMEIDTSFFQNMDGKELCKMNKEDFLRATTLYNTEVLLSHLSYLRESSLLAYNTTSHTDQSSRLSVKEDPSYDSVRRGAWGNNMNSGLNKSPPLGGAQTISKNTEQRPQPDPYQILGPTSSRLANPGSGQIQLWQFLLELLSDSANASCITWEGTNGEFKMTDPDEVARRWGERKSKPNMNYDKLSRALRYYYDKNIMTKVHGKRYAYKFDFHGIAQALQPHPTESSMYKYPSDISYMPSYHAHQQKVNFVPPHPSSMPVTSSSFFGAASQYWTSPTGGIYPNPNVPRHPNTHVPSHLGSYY
The note with it: protein: recombinant; tags: N-terminal GST; dsDNA, one strand shown. The essentials:
(§1)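 Pools were built from human transcription factors expressed in yeast as GST fusions, captured on glutathione beads and DNA-barcoded, along with a tag-only sample. Incubation with 200 nmole of a 16-mer random double-stranded DNA library lasted 30 min at room temperature in Tris/NaCl/DTT/glycerol buffer, and was followed by washing, 0.1% formaldehyde crosslinking, proximity ligation, PCR amplification and Illumina NextSeq500 sequencing. Binding signal is the quotient of each hexamer's read frequency for a factor and its frequency for the tag-only sample.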

The target in the next assay is T2, ELK1 (Homo sapiens, UniProt P19419 1-428).
T2 sequence: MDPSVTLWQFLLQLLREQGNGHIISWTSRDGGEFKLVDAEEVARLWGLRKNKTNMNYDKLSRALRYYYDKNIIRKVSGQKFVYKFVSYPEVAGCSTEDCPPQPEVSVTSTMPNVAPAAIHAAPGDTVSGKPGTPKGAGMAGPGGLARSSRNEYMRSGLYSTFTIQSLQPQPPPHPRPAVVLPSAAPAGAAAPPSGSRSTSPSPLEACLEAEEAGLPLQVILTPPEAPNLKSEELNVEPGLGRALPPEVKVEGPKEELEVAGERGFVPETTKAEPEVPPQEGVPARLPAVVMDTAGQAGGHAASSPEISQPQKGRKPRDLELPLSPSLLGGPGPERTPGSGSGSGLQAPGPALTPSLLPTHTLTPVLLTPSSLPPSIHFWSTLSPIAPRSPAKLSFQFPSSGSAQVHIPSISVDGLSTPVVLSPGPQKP
The note with it: protein: recombinant; tags: N-terminal GST; dsDNA, one strand shown. The gist of the method:
as §1

In a further assay the target is T3, GABPA (Homo sapiens, UniProt Q06546 1-454).
T3 sequence: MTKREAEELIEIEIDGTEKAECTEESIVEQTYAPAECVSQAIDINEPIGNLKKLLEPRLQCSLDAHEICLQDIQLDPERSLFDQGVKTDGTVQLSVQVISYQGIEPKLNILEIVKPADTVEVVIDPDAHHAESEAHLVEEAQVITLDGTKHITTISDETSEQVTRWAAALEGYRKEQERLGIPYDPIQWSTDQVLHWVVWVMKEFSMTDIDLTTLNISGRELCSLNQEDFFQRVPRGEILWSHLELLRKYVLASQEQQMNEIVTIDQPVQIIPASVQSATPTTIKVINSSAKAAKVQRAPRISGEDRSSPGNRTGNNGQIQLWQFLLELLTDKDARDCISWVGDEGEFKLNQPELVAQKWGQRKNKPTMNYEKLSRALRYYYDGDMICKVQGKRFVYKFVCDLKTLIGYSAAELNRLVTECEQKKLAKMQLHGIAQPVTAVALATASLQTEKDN
The settings on record: protein: recombinant; tags: N-terminal GST; dsDNA, one strand shown. The gist of the method: as §1

The target of the next assay is T4, ERG (Homo sapiens, UniProt P11308 1-479).
T4 sequence: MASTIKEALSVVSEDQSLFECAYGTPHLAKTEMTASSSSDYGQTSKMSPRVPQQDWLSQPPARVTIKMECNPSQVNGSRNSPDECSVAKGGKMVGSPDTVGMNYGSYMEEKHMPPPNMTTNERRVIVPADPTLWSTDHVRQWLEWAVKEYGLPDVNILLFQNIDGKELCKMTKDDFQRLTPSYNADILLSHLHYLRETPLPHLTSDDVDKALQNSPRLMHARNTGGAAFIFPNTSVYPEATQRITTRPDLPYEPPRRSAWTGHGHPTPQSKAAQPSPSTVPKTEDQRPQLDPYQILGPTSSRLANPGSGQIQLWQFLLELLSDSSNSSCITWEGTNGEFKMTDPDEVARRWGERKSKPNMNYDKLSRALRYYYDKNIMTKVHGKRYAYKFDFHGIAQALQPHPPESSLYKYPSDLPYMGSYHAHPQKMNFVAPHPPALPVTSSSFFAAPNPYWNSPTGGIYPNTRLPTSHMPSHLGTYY
The note with it: protein: recombinant; tags: N-terminal GST; dsDNA, one strand shown. The gist of the method: as §1

For another assay, the target named is ELF1 (Homo sapiens, UniProt P32519 1-619). The settings on record: protein: recombinant; tags: N-terminal GST; dsDNA, one strand shown. The gist of the method:
as §1

A further assay concerns the target T5, EHF (Homo sapiens, UniProt Q9NZC4 1-300).
T5 sequence: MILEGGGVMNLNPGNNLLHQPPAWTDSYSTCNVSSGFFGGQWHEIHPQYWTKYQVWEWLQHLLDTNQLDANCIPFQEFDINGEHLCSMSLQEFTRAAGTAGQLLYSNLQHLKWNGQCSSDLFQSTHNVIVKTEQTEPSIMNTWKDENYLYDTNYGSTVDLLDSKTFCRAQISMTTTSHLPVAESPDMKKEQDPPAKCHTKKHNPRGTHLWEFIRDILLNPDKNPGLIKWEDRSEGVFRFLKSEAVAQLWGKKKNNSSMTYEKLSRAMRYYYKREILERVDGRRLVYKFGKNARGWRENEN
The note with it: protein: recombinant; tags: N-terminal GST; dsDNA, one strand shown. The gist of the method:
as §1

The target of a further assay is SPI1 (Homo sapiens, UniProt P17947 1-270). The settings on record: protein: recombinant; tags: N-terminal GST; dsDNA, one strand shown. The essentials:
as §1

Another assay concerns the target SPIB (Homo sapiens, UniProt Q01892 1-262). The note with it: protein: recombinant; tags: N-terminal GST; dsDNA, one strand shown. The gist of the method: as §1
Another assay addresses T6, ELK3 (Homo sapiens, UniProt P41970 1-407).
T6 sequence: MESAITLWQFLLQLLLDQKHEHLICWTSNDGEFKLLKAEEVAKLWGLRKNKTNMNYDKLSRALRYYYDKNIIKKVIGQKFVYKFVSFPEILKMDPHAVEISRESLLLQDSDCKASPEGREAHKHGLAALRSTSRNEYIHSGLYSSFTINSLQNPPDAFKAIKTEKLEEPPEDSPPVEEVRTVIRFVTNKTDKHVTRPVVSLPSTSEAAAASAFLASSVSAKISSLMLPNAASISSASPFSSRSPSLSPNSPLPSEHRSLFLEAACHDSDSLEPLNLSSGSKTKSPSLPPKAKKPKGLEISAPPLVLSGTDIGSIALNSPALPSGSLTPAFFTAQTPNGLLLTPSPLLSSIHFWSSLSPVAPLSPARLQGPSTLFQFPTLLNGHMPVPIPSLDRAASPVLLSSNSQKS
The settings on record: protein: recombinant; tags: N-terminal GST; dsDNA, one strand shown. The essentials:
as §1

The target in the next assay is T7, FEV (Homo sapiens, UniProt Q99581 1-238).
T7 sequence: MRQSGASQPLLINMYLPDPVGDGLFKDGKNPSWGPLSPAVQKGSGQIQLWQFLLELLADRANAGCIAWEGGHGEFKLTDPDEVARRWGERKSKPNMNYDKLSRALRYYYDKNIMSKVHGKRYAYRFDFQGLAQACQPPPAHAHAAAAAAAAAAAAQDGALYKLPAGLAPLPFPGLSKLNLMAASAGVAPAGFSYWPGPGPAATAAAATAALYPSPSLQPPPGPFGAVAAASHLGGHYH
The settings on record: protein: recombinant; tags: N-terminal GST; dsDNA, one strand shown. The essentials: as §1

In another assay the target is ETV5 (Homo sapiens, UniProt P41161 1-510). The note with it: protein: recombinant; tags: N-terminal GST; dsDNA, one strand shown. The gist of the method:
as §1

In another assay the target is HSF1 (Homo sapiens, UniProt Q00613 1-529). The settings on record: protein: recombinant; tags: N-terminal GST; chain copies: 3; dsDNA, one strand shown. The gist of the method: as §1
The next assay addresses T8, SPIC (Homo sapiens, UniProt Q8N5J4 1-248).
T8 sequence: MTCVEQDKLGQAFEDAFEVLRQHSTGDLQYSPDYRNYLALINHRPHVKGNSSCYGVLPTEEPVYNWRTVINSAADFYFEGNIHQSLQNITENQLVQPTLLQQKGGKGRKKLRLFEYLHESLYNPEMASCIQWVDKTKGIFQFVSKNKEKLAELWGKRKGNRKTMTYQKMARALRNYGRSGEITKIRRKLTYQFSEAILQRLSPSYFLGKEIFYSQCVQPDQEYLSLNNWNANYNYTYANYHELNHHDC
The settings on record: protein: recombinant; tags: N-terminal GST; dsDNA, one strand shown. The essentials: as §1

The target in the next assay is ELF4 (Homo sapiens, UniProt Q99607 1-663). The note with it: protein: recombinant; tags: N-terminal GST; dsDNA, one strand shown. The essentials: as §1
The next assay has as its target T9, ELK4 (Homo sapiens, UniProt P28324-2 1-405).
T9 sequence: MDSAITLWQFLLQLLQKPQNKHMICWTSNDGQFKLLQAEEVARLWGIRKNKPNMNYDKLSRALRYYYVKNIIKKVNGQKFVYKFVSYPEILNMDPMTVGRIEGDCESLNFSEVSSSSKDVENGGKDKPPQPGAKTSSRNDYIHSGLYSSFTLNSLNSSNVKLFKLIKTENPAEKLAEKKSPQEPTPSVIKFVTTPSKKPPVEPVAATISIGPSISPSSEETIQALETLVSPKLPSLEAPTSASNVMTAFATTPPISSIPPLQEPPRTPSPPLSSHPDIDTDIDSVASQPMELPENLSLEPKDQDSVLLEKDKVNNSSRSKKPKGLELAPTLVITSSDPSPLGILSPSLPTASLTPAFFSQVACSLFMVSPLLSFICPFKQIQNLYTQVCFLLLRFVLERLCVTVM
The settings on record: protein: recombinant; tags: N-terminal GST; dsDNA, one strand shown. The gist of the method:
as §1

For a further assay, the target named is T10, ETV2 (Homo sapiens, UniProt O00321 1-342).
T10 sequence: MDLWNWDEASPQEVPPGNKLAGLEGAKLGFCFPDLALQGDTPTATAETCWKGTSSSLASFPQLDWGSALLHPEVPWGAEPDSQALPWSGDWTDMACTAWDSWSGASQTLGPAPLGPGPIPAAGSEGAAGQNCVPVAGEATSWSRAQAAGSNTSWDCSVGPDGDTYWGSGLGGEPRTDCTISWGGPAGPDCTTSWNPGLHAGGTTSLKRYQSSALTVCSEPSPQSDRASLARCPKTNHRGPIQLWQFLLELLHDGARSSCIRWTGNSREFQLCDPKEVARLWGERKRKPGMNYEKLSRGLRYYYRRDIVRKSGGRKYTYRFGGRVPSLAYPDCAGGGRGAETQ
The note with it: protein: recombinant; tags: N-terminal GST; dsDNA, one strand shown. The essentials:
as §1

The target in the next assay is T11, ELF3 (Homo sapiens, UniProt P78545 1-371).
T11 sequence: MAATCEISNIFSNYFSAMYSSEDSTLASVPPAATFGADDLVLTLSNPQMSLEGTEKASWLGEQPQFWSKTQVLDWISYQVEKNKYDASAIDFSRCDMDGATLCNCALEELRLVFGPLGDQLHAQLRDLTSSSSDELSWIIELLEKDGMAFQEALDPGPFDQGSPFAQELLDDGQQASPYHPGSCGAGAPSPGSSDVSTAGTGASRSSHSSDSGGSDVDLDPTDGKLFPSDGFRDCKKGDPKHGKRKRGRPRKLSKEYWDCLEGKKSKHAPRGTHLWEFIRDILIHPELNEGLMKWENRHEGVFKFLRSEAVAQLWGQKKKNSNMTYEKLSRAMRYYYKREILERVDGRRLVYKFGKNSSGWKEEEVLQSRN
The settings on record: protein: recombinant; tags: N-terminal GST; dsDNA, one strand shown. The gist of the method: as §1

The target of another assay is ETV1 (Homo sapiens, UniProt P50549 1-477). The settings on record: protein: recombinant; tags: N-terminal GST; dsDNA, one strand shown. The essentials:
as §1

Sequence of ELF1 (P32519 whole entry): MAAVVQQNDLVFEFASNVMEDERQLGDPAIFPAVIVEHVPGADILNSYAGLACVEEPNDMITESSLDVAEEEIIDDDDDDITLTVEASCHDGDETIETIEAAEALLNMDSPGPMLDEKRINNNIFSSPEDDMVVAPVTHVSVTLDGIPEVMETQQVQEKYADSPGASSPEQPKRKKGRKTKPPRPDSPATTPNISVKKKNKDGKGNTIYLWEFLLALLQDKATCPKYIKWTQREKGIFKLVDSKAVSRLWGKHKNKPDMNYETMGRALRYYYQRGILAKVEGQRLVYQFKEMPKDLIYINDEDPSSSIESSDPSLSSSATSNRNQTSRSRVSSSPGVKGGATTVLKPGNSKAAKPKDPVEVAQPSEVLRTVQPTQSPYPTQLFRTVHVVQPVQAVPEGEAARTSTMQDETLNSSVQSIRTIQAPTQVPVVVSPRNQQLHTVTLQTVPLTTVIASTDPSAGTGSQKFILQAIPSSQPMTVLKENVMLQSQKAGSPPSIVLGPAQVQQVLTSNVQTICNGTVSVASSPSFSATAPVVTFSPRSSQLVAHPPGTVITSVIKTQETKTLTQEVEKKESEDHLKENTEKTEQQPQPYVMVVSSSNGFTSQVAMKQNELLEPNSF
Sequence of HSF1 (Q00613 whole entry): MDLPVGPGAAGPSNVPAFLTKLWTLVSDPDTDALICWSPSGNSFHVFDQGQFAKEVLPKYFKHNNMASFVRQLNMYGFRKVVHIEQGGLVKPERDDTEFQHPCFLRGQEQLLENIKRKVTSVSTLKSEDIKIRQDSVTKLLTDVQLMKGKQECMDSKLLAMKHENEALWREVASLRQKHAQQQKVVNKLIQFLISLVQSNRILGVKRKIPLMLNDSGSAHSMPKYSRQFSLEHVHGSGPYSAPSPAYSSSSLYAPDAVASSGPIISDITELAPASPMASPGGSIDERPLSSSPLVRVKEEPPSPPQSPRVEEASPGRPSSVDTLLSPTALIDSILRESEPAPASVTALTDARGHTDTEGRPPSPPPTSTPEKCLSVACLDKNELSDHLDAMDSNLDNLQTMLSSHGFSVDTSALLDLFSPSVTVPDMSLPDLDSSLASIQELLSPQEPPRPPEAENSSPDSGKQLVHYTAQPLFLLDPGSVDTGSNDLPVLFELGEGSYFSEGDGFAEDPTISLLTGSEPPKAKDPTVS
Sequence of ELF4 (Q99607 whole entry): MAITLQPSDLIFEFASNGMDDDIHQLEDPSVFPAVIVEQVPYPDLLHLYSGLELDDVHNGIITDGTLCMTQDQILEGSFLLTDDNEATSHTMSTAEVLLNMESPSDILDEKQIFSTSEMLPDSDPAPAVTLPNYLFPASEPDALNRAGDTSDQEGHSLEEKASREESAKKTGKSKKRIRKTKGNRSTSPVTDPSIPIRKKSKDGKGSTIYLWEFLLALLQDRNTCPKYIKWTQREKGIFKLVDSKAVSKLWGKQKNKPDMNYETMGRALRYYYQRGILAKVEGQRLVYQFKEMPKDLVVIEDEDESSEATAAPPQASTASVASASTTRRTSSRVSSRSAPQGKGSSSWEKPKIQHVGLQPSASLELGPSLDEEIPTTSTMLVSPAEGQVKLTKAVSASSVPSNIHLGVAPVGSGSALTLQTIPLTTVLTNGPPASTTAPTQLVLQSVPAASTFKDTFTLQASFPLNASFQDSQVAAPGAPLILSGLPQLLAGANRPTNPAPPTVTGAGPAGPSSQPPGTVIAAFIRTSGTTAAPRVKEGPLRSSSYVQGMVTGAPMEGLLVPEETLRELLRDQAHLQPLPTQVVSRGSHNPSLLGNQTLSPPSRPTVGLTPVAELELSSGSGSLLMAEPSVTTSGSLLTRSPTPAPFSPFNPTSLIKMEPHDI
Sequence of ETV1 (P50549 whole entry): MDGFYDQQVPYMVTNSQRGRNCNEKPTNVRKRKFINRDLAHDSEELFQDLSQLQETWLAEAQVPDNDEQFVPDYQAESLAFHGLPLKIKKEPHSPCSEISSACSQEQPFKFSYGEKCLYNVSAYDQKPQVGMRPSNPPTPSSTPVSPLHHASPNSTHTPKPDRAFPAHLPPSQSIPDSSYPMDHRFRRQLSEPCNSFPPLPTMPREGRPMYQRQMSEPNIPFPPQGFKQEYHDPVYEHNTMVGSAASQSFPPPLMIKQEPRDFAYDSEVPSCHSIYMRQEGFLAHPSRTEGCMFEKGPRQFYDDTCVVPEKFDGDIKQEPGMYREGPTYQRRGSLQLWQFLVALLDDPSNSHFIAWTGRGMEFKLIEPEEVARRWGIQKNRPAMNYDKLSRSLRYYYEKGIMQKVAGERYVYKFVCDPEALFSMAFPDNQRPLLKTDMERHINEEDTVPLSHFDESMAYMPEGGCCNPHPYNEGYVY
Sequence of ETV5 (P41161 whole entry): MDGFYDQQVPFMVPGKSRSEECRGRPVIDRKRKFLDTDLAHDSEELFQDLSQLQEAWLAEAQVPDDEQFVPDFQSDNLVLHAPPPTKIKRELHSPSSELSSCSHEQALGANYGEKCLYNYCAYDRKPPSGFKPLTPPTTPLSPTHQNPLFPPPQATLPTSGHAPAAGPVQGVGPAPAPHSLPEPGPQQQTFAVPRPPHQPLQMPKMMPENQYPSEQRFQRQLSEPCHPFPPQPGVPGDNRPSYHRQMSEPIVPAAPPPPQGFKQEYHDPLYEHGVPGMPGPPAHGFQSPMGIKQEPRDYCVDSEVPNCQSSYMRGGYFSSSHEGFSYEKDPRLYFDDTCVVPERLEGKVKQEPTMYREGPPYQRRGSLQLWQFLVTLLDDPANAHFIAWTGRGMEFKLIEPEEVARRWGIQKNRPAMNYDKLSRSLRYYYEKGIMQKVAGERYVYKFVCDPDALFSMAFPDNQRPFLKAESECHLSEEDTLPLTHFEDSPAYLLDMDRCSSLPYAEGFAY
Sequence of SPIB (Q01892 whole entry): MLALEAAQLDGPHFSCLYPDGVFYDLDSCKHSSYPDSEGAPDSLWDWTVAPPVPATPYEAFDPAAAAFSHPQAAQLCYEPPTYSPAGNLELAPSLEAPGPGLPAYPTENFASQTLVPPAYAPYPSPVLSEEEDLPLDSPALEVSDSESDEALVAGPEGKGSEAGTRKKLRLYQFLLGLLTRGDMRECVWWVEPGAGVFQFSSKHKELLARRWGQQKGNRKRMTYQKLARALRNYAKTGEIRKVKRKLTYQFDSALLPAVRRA

As to GACCTG, the binding signal with FLI1 is 1.19 fold enrichment (6-mer frequency, TF over GST control); with ELK1, 1.26 fold enrichment (6-mer frequency, TF over GST control); with GABPA, 1.19 fold enrichment (6-mer frequency, TF over GST control); with ERG it was 1.26 fold enrichment (6-mer frequency, TF over GST control); with ELF1, 1.27 fold enrichment (6-mer frequency, TF over GST control); in the assay with EHF, 1.28 fold enrichment (6-mer frequency, TF over GST control). In addition, the binding signal in the assay with SPI1 is 1.26 fold enrichment (6-mer frequency, TF over GST control); with SPIB, 1.17 fold enrichment (6-mer frequency, TF over GST control); in the assay with ELK3 it was 1.35 fold enrichment (6-mer frequency, TF over GST control); with FEV it was 1.32 fold enrichment (6-mer frequency, TF over GST control); with ETV5, 1.28 fold enrichment (6-mer frequency, TF over GST control); with HSF1, 1.01 fold enrichment (6-mer frequency, TF over GST control). The binding signal with SPIC is 1.24 fold enrichment (6-mer frequency, TF over GST control); with ELF4, 1.28 fold enrichment (6-mer frequency, TF over GST control); in the assay with ELK4, 1.29 fold enrichment (6-mer frequency, TF over GST control); with ETV2, 1.45 fold enrichment (6-mer frequency, TF over GST control); with ELF3, 1.2 fold enrichment (6-mer frequency, TF over GST control); with ETV1 it was 1.21 fold enrichment (6-mer frequency, TF over GST control).

(Values after publication PMC7862700, “An all-to-all approach to the identification of sequence-specific readers for epigenetic DNA modifications on cytosine”.)
